Compounds with a hit are over-represented: about 4.1% of the library has one in this group of screens.
hcDAF-12 act: H. contortus DAF-12 activation, primary screen. 370,000 compounds, 1.4% hits. HEK293 hcDAF-12 lit1-tk-luc reporter, luminescence; 0% DMSO, 100% Δ7-dafachronic acid. activation, % at 6.8 µM;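 active means activation above the mean of all tested compounds plus 3 SD, cut at about 5.5% in these data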;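 further: 100% = response to 3 µM Δ7-dafachronic acid high control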
hgDAF-12 ag: hgDAF-12 agonism, primary luciferase screen; AID 687014; activation, % at 6.8 µM; 370,000 compounds, 1.8% hits; HEK293 GAL4-hgDAF12 UAS-luciferase reporter, agonist luminescence; normalized to butyrate control;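 active means activation above a cutoff set at the mean of all screened compounds plus 3 SD, cut at about 10% in these data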;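 further: 0% = DMSO wells and 100% = sodium butyrate wells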
DAX1 inh-1: inhibitors of human orphan nuclear receptor DAX1 (NR0B1) | P51843 | HEK293 Gal4-DAX1 luciferase reporter, luminescence | inhibition, % at 6.75 µM | 340,000 compounds, 0.99% hits | AID 504766;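 active means inhibition above the mean over all tested compounds plus 3 SD, cut at about 4.2% in these data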;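 further: 0% = DAX1-transfected cells with DMSO and 100% = empty-vector control cells with DMSO; inhibition shows as a rise in luminescence from relieved DAX1 repression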
Target sequence (P51843 207-470 limits assumed): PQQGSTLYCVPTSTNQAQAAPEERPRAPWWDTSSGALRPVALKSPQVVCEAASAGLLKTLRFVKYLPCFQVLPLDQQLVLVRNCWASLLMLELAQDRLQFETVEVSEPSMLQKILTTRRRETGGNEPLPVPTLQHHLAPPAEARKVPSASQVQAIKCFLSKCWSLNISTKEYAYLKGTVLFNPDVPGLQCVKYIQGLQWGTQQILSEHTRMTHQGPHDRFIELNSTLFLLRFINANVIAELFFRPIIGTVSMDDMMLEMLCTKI
DAX1 inh-2: DAX1 (NR0B1) inhibition, primary screen | HEK293T StAR-luciferase reporter, SF-1/DAX-1 repression relief | inhibition, % at 6.8 µM | 370,000 compounds, 1.1% hits;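 active means inhibition above the mean over all tested compounds plus 3 SD, cut at about 3.6% in these data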;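 further: 0% = DAX-1 cells with DMSO and 100% = cells lacking DAX-1 with DMSO; higher inhibition means more luminescence from relief of DAX-1 repression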
ssDAF12 agonist: activates DAF-12 receptor from parasite S. stercoralis; HEK293 ssDAF-12/GRIP1 lit1-tk-luc reporter, luminescence; % of 3 µM dafachronic acid response; activation, % at 6.8 µM; 370,000 compounds, 1% hits; AID 652126;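 active means activation above the mean over all tested compounds plus 3 SD, cut at about 0.9% in these data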;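 further: 0% = DMSO-only wells and 100% = 3 µM delta7-dafachronic acid wells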
Starred values were filed as active, the others as inactive; . = no result shown.

SMILES | hcDAF-12 act | hgDAF-12 ag | DAX1 inh-1 | DAX1 inh-2 | ssDAF12 agonist
COc1cccc(-c2nc(-c3ccc(C(=O)O)cc3)no2)c1 | 3 | 9 | 2 | 2 | 1.0*
O=C(c1cccc(Br)c1)N1CCC(Oc2cccnc2)CC1 | -3 | 3 | . | 0 | -1
CCCCNc1nc2c(S(=O)(=O)c3ccccc3)nnn2c2ccccc12 | 3 | 2 | 0 | 1 | -1
C[n+]1ccccc1/C=C1\Sc2ccccc2N1CCO | 0 | -3 | 2 | 0 | -1
CCOC(=O)C1=C(C)NC2=C(C(=O)CC(c3cccs3)C2)C1c1cccs1 (stereo not given) | -1 | -3 | 0 | -2 | -1
Cc1cccc(Cn2cc(COC(=O)N3CCCC3)nn2)c1 | -1 | -2 | . | 0 | -2
Cc1cccc(CN[C@@H]2CC[C@@]34CCCN3C(=O)CCC[C@H]4C2)c1 | -2 | -2 | . | . | -1
Cn1c(-c2ccccc2)c(/C=N/NC(=O)c2cccnc2)c2ccccc21 | 0 | 6 | 3 | 2 | -1
CCn1c(Cc2cccs2)nnc1SCC(=O)Nc1ccc2c(c1)OCCO2 | -2 | -3 | . | -1 | -1
CC(=O)N/C(=C/c1ccccc1)C(=O)NC(Cc1ccccc1)C(=O)O (stereo not given) | -1 | 11* | 0 | 0 | -1
NC(=O)c1cnc(Cc2c[nH]c3ccccc23)c(I)c1 | 2 | -1 | . | -1 | 0.9*
COc1ccc(S(=O)(=O)N2CCN(C(=O)CN3C(=O)NC(C)(c4ccc5ccccc5c4)C3=O)CC2)cc1 (stereo not given) | -1 | -1 | -1 | -1 | -2
COC(=O)C(C)N1C(=O)S/C(=C\c2cc(C)n(-c3ccccn3)c2C)C1=O (stereo not given) | 0 | 11* | 0 | 1 | 0
C[C@@H](NC(=O)c1ccc(C#Cc2cccc(F)c2)cn1)C(C)(C)O | -2 | 1 | . | -1 | -1
Cc1ccc(/C=C/C(=O)Nc2cccnc2)o1 | 1 | 1 | 1 | 0 | 1.0*
CCCCN(C)c1c2c(nc3ncnn13)CCCC2 | -1 | -4 | . | -1 | -1
CC(=O)C1=C(C)N(Cc2ccc(Br)cc2)C(=S)NC1c1cccc(F)c1 (stereo not given) | -2 | 1 | . | 0 | -1
Cc1ccc(S(=O)(=O)N2CCCC(C(=O)Nc3c(C)n(C)n(-c4ccccc4)c3=O)C2)cc1 (stereo not given) | -2 | -3 | . | -1 | -1
Cc1ccc(SCCC(=O)N2CCC(C)CC2)cc1 | 2 | 9 | 5.7* | 1 | 0
COc1ccc(/C=N/Nc2ccc(C(=O)O)cc2)cc1Br | 4 | 4 | -2 | 4.0* | -1
COC[C@H]1CCCN1c1cccc2c1S(=O)(=O)N(C1CC1)CC[C@@H](C)O2 | -3 | 7 | . | 0 | -1
CCOC(=O)C1CCN(C(=O)C(C)(C)NC(=O)Nc2ccc3c(c2)CCC3)CC1 | 2 | -2 | . | . | -1
COC(=O)C1C/C(=N\NS(=O)(=O)c2ccc(C)cc2)c2ccccc2C1 (stereo not given) | -1 | -1 | 0 | -3 | -1
Fc1ccc(CSc2nnc3ccccn23)c(Cl)c1 | 4 | 4 | 0 | 4.2* | -1
c1nc(NCC2CC2)c2cc(-c3ccc4c(c3)OCO4)ccc2n1 | 3 | 7 | . | . | 0
SMILES | hcDAF-12 act | hgDAF-12 ag | DAX1 inh-1 | DAX1 inh-2 | ssDAF12 agonist
Cn1c(=O)[nH]c(=O)c2c1nc(SCC(=O)O)n2CCOc1ccccc1 | 0 | 2 | 2 | 0 | 0.9*
O=C(CSC1CC(=O)N(CCc2ccccc2)C1=O)Nc1ccc(Br)cc1 (stereo not given) | 5.8* | 0 | 1 | 0 | 0
CC(C)NC(=O)CSc1nc(-c2ccccc2)cs1 | 1 | 11* | 4.7* | 3 | -1
CC(C)CNc1cccc2c1S(=O)(=O)N(Cc1cn(Cc3ccc(C(F)(F)F)cc3)nn1)Cc1ccccc1O2 | -1 | 2 | . | 0 | -1
Cc1ccc(-n2c(SCC(=O)N/N=C/C=C\c3ccco3)nnc2-c2ccccc2)cc1 | -2 | -1 | . | -1 | -1
O=C(NCc1ccccn1)c1ccc(Cl)c(S(=O)(=O)N2CCCCC2)c1 | -3 | -5 | 0 | 0 | 0
O=C(Nc1ccc(-c2nc3cccnc3s2)cc1)c1ccc(Cl)nc1 | 0 | 4 | 1 | 1 | -1
CC(=O)N1CCOc2cc(S(=O)(=O)NCc3ccc(F)cc3)c(C)cc21 | -2 | 0 | 5.6* | 0 | -1
O=[N+]([O-])c1cccc(/C=N/n2cnnc2)c1 | 1 | -2 | 6.3* | 1 | 0
CN(Cc1ccccc1F)C(=O)C1CCC(CNS(=O)(=O)c2cccc3cccnc23)CC1 (stereo not given) | -4 | -4 | . | -2 | -1
CC1CC(C)CN(CCCNC(=O)CN2C(=O)CSc3ccc(S(=O)(=O)N4CCCCC4)cc32)C1 (stereo not given) | 2 | 1 | 1 | 3.6* | -1
O=C(OC1CC2CCC(C1)[N+]21CCCC1)C(O)(c1ccccc1)c1ccccc1 (stereo not given) | -1 | 1 | . | 0 | -1
COc1ccc(C(=O)CN2C(=O)c3ccccc3C2=O)cc1 | 0 | 2 | . | 0 | 1.5*
NC(=O)Nc1ccccc1C(=O)N1CCC(O)(c2ccc(Cl)cc2)CC1 | . | . | 5.4* | . | .
O=C(Nc1ccc(F)cc1)OC1CC2CC1[C@H]1CCCCN1[C@H]2Cc1ccccc1 (stereo not given in full) | 3 | 2 | . | 0 | 0
COc1cc(-c2c(C(=O)c3ccccc3)[nH]c(N)c2C(=O)NCCc2c[nH]c3ccccc23)ccc1F | -1 | -2 | . | -1 | -1
O=C(Nc1ccc2c(c1)OCO2)NC1CCN(S(=O)(=O)c2ccc(F)cc2)CC1 | 0 | 2 | . | 0 | 0
C=C(c1cn(C(C)=O)c2ccccc12)c1cn(C(C)=O)c2ccccc12 | 5.7* | 2 | 2 | 1 | 0
Cc1ccc(S(=O)(=O)N(C)[C@H]2C[C@H]3c4[nH]c5c(-c6ccccc6)cccc5c4CCN3C(=O)[C@H]2[C@H](C)O)cc1 | 0 | 5 | . | 0 | -1
Cc1ccc(C(=O)NNC(=S)Nc2cccc3ccccc23)s1 | 6.3* | 5 | 1 | 1 | 1.2*
CCOc1ccccc1N(CC(=O)Nc1ccccc1F)S(=O)(=O)c1ccccc1 | 4 | 10* | 1 | 1 | 0
CC(C)CNC(=O)OCc1cn(Cc2c(F)cccc2F)nn1 | -2 | 0 | . | -2 | -1
Cc1ccc2oc(=O)c3cnn(CC(=O)N4CCc5ccccc5C4)c3c2c1 | 1 | 3 | 6.3* | 0 | -1
C[C@@H]1[C@@H](O)C[C@@]2(C[C@H](O)c3cc(F)ccc3O2)O[C@H]1c1ccccc1Cl | -4 | 1 | . | 0 | -1
Fc1ccc(-c2nc3c4ccccc4ccn3c2Cc2cccc(F)c2)cc1 | 5.6* | 7 | . | 0 | 0
CCOCCCNC(=O)Cn1cc2c(n1)-c1c(oc(C(=O)N3CCCC3)c1C)CC2 | -2 | -4 | 4.7* | -2 | -1
COc1ccc(NC(=O)c2cccc(OC(F)F)c2)cc1Cl | 1 | 11* | -1 | 2 | -2

Compound activity deposited in PubChem BioAssay by The Scripps Research Institute Molecular Screening Center.
